High-throughput results: PubChem, Sanford-Burnham Center for Chemical Genomics
Compounds with a hit are over-represented: about 28% of the library has one in this group of screens.
CYP2C19 act = cytochrome P450 2C19 (human) activation | 96,000 tested, under 10 active | recombinant CYP2C19, luciferin-H EGE luminescence; stronger effect = higher value; 0 = fully inhibited enzyme, 1 = untreated enzyme | P33261 | AID 1025 | activation factor at 5 µM;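 active = activation factor of at least 2 at 5 µM in the primary screen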
CYP2C9 inh = human CYP2C9 inhibition; 96,000 tested, 20% active; CYP2C9 Supersomes, luciferin-H conversion, luminescence; P11712; inhibition, % at 5 µM;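 active = blocking of liver enzyme CYP2C9 beyond about 50% at 5 µM, limit read from the data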
Target sequence (P11712 whole entry, looked up): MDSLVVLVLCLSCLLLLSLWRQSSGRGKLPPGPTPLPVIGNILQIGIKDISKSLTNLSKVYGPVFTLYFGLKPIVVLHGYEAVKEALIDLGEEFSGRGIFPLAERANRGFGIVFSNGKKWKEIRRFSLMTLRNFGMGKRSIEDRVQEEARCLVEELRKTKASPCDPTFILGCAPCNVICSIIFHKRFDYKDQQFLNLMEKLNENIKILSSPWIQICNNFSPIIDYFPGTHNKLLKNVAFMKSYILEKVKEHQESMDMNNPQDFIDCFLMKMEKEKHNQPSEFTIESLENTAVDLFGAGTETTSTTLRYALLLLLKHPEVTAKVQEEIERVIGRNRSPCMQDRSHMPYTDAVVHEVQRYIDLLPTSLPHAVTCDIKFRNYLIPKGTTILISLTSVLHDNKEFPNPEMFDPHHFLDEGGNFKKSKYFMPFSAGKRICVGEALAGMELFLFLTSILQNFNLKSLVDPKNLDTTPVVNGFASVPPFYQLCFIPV
CD11b adhes inh = inhibitors of human CD11b/CD18 binding to fibrinogen | P05107+P11215 | K562 CD11b/CD18 adhesion to fibrinogen, ATPlite luminescence; Mn2+ added to activate the integrin | inhibition, % at 10 µM | 93,000 tested, 0.54% active | AID 1497;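 active = primary inhibition of 50% or more at 10 µM, then 40% or more on retest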
CYP2C19 inhib = human CYP2C19 inhibition | P33261 | CYP2C19 Supersomes, luciferin-H EGE luminescence, 30 min | inhibition, % at 5 µM | 96,000 tested, 21% active;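 active = CYP2C19 inhibition above a set limit at 5 µM in the primary screen, cut at about 50% in these data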
CD11b adhes enh = CD11b/CD18-fibrinogen binding enhancement. K562 CD11b/CD18 adhesion to fibrinogen, ATPlite luminescence. activation, % at 10 µM. 93,000 tested, 0.07% active. AID 1499;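 active = 10 µM primary screen giving 50% or more activity, confirmed by 40% or more on retest at that dose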
CYP2C9 activ = activators of human CYP2C9 | P11712 | recombinant CYP2C9, luciferin-H conversion, luminescence; stronger effect = higher value; factor 1 = untreated enzyme, 0 = blocked | activation factor at 5 µM | 96,000 tested, 1.4% active;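 active = activation factor of 2 or more for CYP2C9 at a 5 µM dose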
Large screens that a line does not name were inactive.

CC1Oc2ccccc2OC1(O)c1ccccn1 (stereo unspecified)	none (no result: CYP2C19 act, CYP2C9 inh, CYP2C19 inhib, CYP2C9 activ)
CCn1c(COc2ccccc2C)nnc1SCC(=O)N1CCCCC1	none
Cc1ccc(C)c(-c2nnc(OCC(=O)Nc3cc(C)on3)c3ccccc23)c1	CYP2C9 inh 95, CYP2C19 inhib 76
CCn1c(SCc2nc3ccccc3[nH]2)nnc1-c1ccncc1	CYP2C19 inhib 93
CC(C)(C)c1ccc(NC(=S)NCc2cccs2)cc1	none
CCOc1ccc(NC(=O)CN(C)c2ccc(S(=O)(=O)N(C(C)C)C(C)C)cn2)cc1OCC	CYP2C9 inh 57
CSC1=NCCN1C(=O)COc1ccc2ccccc2c1	CYP2C19 inhib 88
O=S(=O)(c1ccc(Cl)cc1)N1CCSC1c1ccco1 (stereo unspecified)	CYP2C9 inh 51, CYP2C19 inhib 98
O=C1CCN(C(=O)Nc2ccccc2Cl)N1	none
Cc1ccc(C2CC(C(F)F)n3ncc(C(=O)Nc4cnn(Cc5ccccc5C)c4)c3N2)cc1 (stereo unspecified)	CYP2C9 inh 62
Cc1ccc(C(=O)CC(=O)COc2ccc(Cl)cc2)cc1	none (no result: CYP2C19 act, CYP2C9 inh, CYP2C19 inhib, CYP2C9 activ)
O=C(Cn1nnc(-c2ccccc2)n1)c1ccccc1	CYP2C19 inhib 59.2
C=CCc1ccc(OCCCCCN2CCOCC2)c(OC)c1	CYP2C19 inhib 64
O=C(Cc1ccccc1)NCc1ccc2c(c1)OCO2	CYP2C9 inh 53.6, CYP2C19 inhib 94.7
Cc1cccc(NC(=O)CC2S/C(=N/c3nccs3)N(C)C2=O)c1 (stereo unspecified)	CYP2C9 inh 80, CYP2C19 inhib 54
CCCNC(=O)NS(=O)(=O)c1cnccc1Sc1ccc(Cl)c(Cl)c1	none (no result: CD11b adhes inh, CD11b adhes enh)
Cc1ccc(C(=O)C(C)OC(=O)c2n[nH]c(=O)c3ccccc23)cc1 (stereo unspecified)	CYP2C9 inh 84, CYP2C19 inhib 68
O=C(OC1CCOC1=O)c1cc(-c2ccccc2)nc2ccccc12 (stereo unspecified)	CYP2C9 inh 88
CCC1SC2=NC(C)=C(C(=O)OCC(C)C)C(/C=C/c3ccccc3OC)N2C1=O (stereo unspecified)	CYP2C9 inh 78
CCCCC(NC(C)=O)c1nc2ccccc2[nH]1 (stereo unspecified)	CYP2C19 inhib 64
O=C(CCSc1ccccc1)Nc1nc2c(s1)COc1ccccc1-2	none
O=c1[nH]c2ccccc2nc1C(Cl)c1ccccc1 (stereo unspecified)	none
O=C(Nc1ccccc1Cl)c1ccccc1Oc1ccc(C(F)(F)F)cc1[N+](=O)[O-]	CYP2C9 inh 87.5, CYP2C19 inhib 72.8 (no result: CD11b adhes inh, CD11b adhes enh)
O=c1c2ccccc2c(-c2ccccc2)nn1-c1cc(Cl)ccc1[N+](=O)[O-]	CYP2C19 inhib 61
COc1cc(C=O)ccc1OCCSc1ccc(C)cc1	CYP2C9 inh 67.7, CYP2C19 inhib 85.0
COC(=O)C1=C(C)N(Cc2ccc(C)cc2)C(=O)/C1=C\c1ccc(O)c(OC)c1	CYP2C9 inh 92, CYP2C19 inhib 52
Cc1cc(C)c(C#N)c(SCS(=O)Cc2ccccc2)n1 (stereo unspecified)	CYP2C19 inhib 68
CCOC(=O)C1CCN(C(=O)COc2ccc(S(=O)(=O)NC(C)(C)C)cc2)CC1	none
NC(=O)C1(N2CCCCC2)CCN(C(=O)c2ccc(C#CC3(O)CCCCC3)cc2)CC1	none
O=S(=O)(NCCSc1ccc(Cl)cc1)c1ccc(F)cc1	CYP2C9 inh 57 (no result: CD11b adhes inh, CD11b adhes enh)
Cc1ccc(-c2nc(-c3ccccn3)no2)cc1	CYP2C9 inh 58.0, CD11b adhes inh 91.1, CYP2C19 inhib 87.4
Cn1c2c(c(=O)n(C)c1=O)CN(Cc1ccc3c(c1)OCO3)CN2	none
Cc1ccc2nc(NCc3ccccc3)[nH]c2c1	CYP2C19 inhib 88
CCOC(=O)C1CCN(S(=O)(=O)c2ccc(-n3cnnn3)c(C)c2)CC1	none
COc1ccc(CSCCN)cc1Cl	CYP2C19 inhib 64
O=C(OCC(=O)N1CCN(C(=O)c2ccco2)CC1)c1cc(-c2ccc(F)cc2)nc2ccccc12	none
CC(C)CC(=O)c1c[nH]c(C(=O)NCc2cccs2)c1	none
COCCNC(=O)CN(c1cc(Cl)ccc1OC)S(C)(=O)=O	none
Cc1ccc(-c2nnn(CC(=O)Nc3cccc4cccnc34)n2)o1	none
COc1ccc(-c2nnc(SCc3ccccc3F)o2)cc1	none
c1ccc(-c2nnc(CSc3nncs3)o2)cc1	none
COC(=O)c1c(NC(=O)CC2Nc3ccccc3NC2=O)sc(C)c1C (stereo unspecified)	none (no result: CD11b adhes inh, CD11b adhes enh)
CCN1CNC(=S)N(C(C)c2ccccc2)C1 (stereo unspecified)	none (no result: CYP2C19 act, CYP2C9 inh, CYP2C19 inhib, CYP2C9 activ)
CN(C)S(=O)(=O)N1CCN(CC(=O)Nc2cc(Cl)ccc2Cl)CC1	CYP2C19 inhib 71.5
CCC1(C)Cc2c(sc3nnn(Cc4ccccc4Cl)c(=O)c23)CO1 (stereo unspecified)	CYP2C9 inh 76 (no result: CD11b adhes inh, CD11b adhes enh)
O=C(CSc1nc2ccccc2n1CCc1ccccc1)NC1CCS(=O)(=O)C1 (stereo unspecified)	CYP2C9 inh 99, CYP2C19 inhib 96
CC(C)Cc1ccc(C(C)C(=O)OCC(=O)c2c[nH]c3ccccc23)cc1 (stereo unspecified)	none
CCOc1ccc(C2CC(c3ccccc3)Nc3nc(N)nn32)cc1 (stereo unspecified)	CYP2C9 inh 51
COc1ccc(Cl)cc1NC(=O)N1CCN(C2CCCCC2)CC1	CYP2C19 inhib 83
Cc1cccc(N2CCN(C(=O)c3csc4ccccc34)CC2C)c1 (stereo unspecified)	none (no result: CYP2C19 act, CYP2C9 inh, CYP2C19 inhib, CYP2C9 activ)
c1ccc(Cn2c(SCc3nc4ccccc4s3)nnc2-c2ccco2)cc1	CYP2C9 inh 82.7, CYP2C19 inhib 88.0
Cc1c(Br)c([N+](=O)[O-])nn1CC(=O)NCc1cccnc1	CYP2C9 inh 68, CYP2C19 inhib 90
Cc1sc2nc(C3CC3)nc(SCC(=O)N3CC(=O)Nc4ccccc43)c2c1C	CYP2C9 inh 66 (no result: CD11b adhes inh, CD11b adhes enh)
COc1cc(S(=O)(=O)n2nc(C)cc2C)c(OC)cc1Cl	CYP2C19 inhib 83
COc1cc(S(=O)(=O)NCc2ccccc2)ccc1F	CYP2C19 inhib 98, CYP2C9 activ 2.2
COc1ccc(NC(=O)CSc2nc3ccccc3c(=O)n2CCCN2CCCCC2)c(OC)c1	CYP2C19 inhib 64.0
Cc1cc(C)n(-c2nc3ccccc3nc2N2CCN(C(=O)c3ccc(Cl)cc3)CC2)n1	CYP2C9 inh 60.4
COc1ccc(OC)c(Nc2ccc(C(=O)O)cc2[N+](=O)[O-])c1	none (no result: CYP2C19 act, CYP2C9 inh, CYP2C19 inhib, CYP2C9 activ)
Cc1ccc(Nc2nc(CSc3nnnn3-c3ccccc3)cs2)cc1	none
CCN=C1SC(C(=O)Nc2cccc(OCC)c2)CC(=O)N1CC (stereo unspecified)	CYP2C19 inhib 87
CSc1nc(Cl)cc(N(CCO)CCO)n1	none (no result: CD11b adhes inh, CD11b adhes enh)
COc1cccc(CNCc2ccc(SC)cc2)c1OC	CYP2C19 inhib 100 (no result: CD11b adhes inh, CD11b adhes enh)
CCN(CC)C(=O)CSc1nc2ncc(Br)cc2[nH]1	CYP2C19 inhib 69
Clc1ccc(CSc2nnc3ccccn23)c(Cl)c1	none (no result: CYP2C19 act, CYP2C9 inh, CYP2C19 inhib, CYP2C9 activ)
C=CCN(c1ccccc1)S(=O)(=O)c1ccc2c(c1)oc(=O)n2C	CYP2C19 inhib 87
Cc1ccc(NC(=O)C2CC=CCC2C(=O)N2CCCCC2)cc1 (stereo unspecified)	none
Cc1nc2scc(-c3ccco3)c2c(=O)n1/N=C/N(C)C	CYP2C19 inhib 65
CCN1CCCC1Cn1cnc2c([nH]c3cccc(Cl)c32)c1=O (stereo unspecified)	none
